Test results from PMC12864922, “TDP-43 directly inhibits mRNA accumulation in neurites through modulation of mRNA stability”.
Whole data set: some 9,900 sequences, median “r (bound/input frequency ratio)” near 0.7, cut for the highest 2% near 6.5. Shown is part of a subset that was picked to be rich in the highest values.

B1: ENSMUSG00000004113.145|Cacna1b (ssRNA)
RNA: GGGAGUUCUACAGUCCGACGAUCGCUUCGAUAUCCGCAUGCUAAAAUAGCACAUGUAUGUAGAGAUGCGCUCAAGGGCCUGCCUUUCACCUACACUGUCACCAUAACAGGGACCAAAUCUGGAGGAUGUCCUUGCUGUUGAUUCUGGUUUUCAGUCACAACACUUUCACUGUUUGUCAUUUCUAUGUAGUUGAUCUAGAAAAAGCAGAAAUCAAAACAGGAAAGGAAAUGUUUGUGUAACUUUAAAAAAAAAGUCAACAUGUAGGAAGGUCUCCAUUUUGCAUUGUUUCUGUGUCUUGUAUGCCUCUUGCGGUCGCACUAGUGUGGAAUUCUCGGGUGUCAAGG
B2: ENSMUSG00000031028.502|Tub|9:15;46:52 (ssRNA)
RNA: GGGAGUUCUACAGUCCGACGAUCGCUUCGAUAUCCGCAUGCUACAAGUAAGCACACACCCUCUGGGAAGACAGGAGUCGGAAGCCAAGCACACACGCAACAGUCUGGAAGAGAGCUUUUGGUAAUCAUACCGUCUUCAGUGACAAGGCAACAAUGCUGUAAAGUGGGUUUGUUUGGUUUUGUUUUUUCUUUCUCUUUUAUGGAAAUGGCAGGUCUAUUUGCCUCAAACGUUAUGUAGAAGUAGUUCUAAGUUUAACAAGCAAUAGAGAUGACUGCUUAGCUAGGAUCUGCAGGGAGCUCUGCUCUCUUGCGGUCGCACUAGUGUGGAAUUCUCGGGUGUCAAGG
B3: ENSMUSG00000031028.254|Tub|5:10 (ssRNA)
RNA: GGGAGUUCUACAGUCCGACGAUCGCUUCGAUAUCCGCAUGCUAUGCCACACACCCAUCUGUGAGAAGCUUCUUGGAGCUGAGACACCAGAGGGAAGCAAAGAGCAUUUAGACAUUGCUUUUUGCUUUGAAAUAGAUAUGUUUGGAAACGCUAAGUAGAAGUUUAAAAAGUAGAGUCAUGUAGAGUCAUGCUUUGAAUAUGUGGGUCAUGCUUUAGAUAUGAAGAGGCUAUGCAGGUAAGGAGGCUGGAUUGAUGUAAAUGGAAGUAGUACUUUAAGAAAGCUCUAGAUUUCCCAGGUUGGACACUCUUGCGGUCGCACUAGUGUGGAAUUCUCGGGUGUCAAGG
B4: ENSMUSG00000090935.680|Synj2bp|248:252 (ssRNA)
RNA: GGGAGUUCUACAGUCCGACGAUCGCUUCGAUAUCCGCAUGCUAUUGAGAUUCACCACUGUCAGGAGCUCUCUCUCUCUGCUUAGAAUCAUCCAGACAGCGGGCUGGUCAGCCCACAUUAAAUAAGAACAUGUGGGACUAGAAUUCAGUCAACAAUGACAUGUUUCAUCAGGUGGUUAAAAUGUACAGAUUCUGUUGGAAAUGUUCCAUGGUAUUUCAAUAGCCAGAAUGAAGAACUGGGCUAAGUCCAGAGCUCUGCUCUCUGAGCAUCUGCCCCAGAUACAGAGGCAGACAUACAAGUGGAACUCUUGCGGUCGCACUAGUGUGGAAUUCUCGGGUGUCAAGG
B5: ENSMUSG00000031028.420|Tub (ssRNA)
RNA: GGGAGUUCUACAGUCCGACGAUCGCUUCGAUAUCCGCAUGCUAGAAGAGCAGCCUAGUCUGUAAGAGUGCAGGGCAGCUGGAACCUUAGGCAGCUCCUCUGUAUGCUACCGGCUCCACACCCUAACACUCUCCACCCUCUGCUCCAAACCAGUUCUUCUGCAGAGUGGUGAUGUUAGCUUCCCCAGCUCCUCUCCAAGUCUAGCUUUUUCUGUCCUUCUGGCUCCAAGGUGCUCUGUGUCUGUGUGUGUGUGUCUGUCUGUGUGUGUGUGUGUCGAGGAAAGGGCAAUCUGCAAACAAUGAACCUCUUGCGGUCGCACUAGUGUGGAAUUCUCGGGUGUCAAGG
B6: ENSMUSG00000031028.421|Tub (ssRNA)
RNA: GGGAGUUCUACAGUCCGACGAUCGCUUCGAUAUCCGCAUGCUACAGCCUAGUCUGUAAGAGUGCAGGGCAGCUGGAACCUUAGGCAGCUCCUCUGUAUGCUACCGGCUCCACACCCUAACACUCUCCACCCUCUGCUCCAAACCAGUUCUUCUGCAGAGUGGUGAUGUUAGCUUCCCCAGCUCCUCUCCAAGUCUAGCUUUUUCUGUCCUUCUGGCUCCAAGGUGCUCUGUGUCUGUGUGUGUGUGUCUGUCUGUGUGUGUGUGUGUCGAGGAAAGGGCAAUCUGCAAACAAUGAACAGAAGUCUCUUGCGGUCGCACUAGUGUGGAAUUCUCGGGUGUCAAGG
B7: ENSMUSG00000031028.418|Tub (ssRNA)
RNA: GGGAGUUCUACAGUCCGACGAUCGCUUCGAUAUCCGCAUGCUAGCAAAUUGGUGAGAAGAGCAGCCUAGUCUGUAAGAGUGCAGGGCAGCUGGAACCUUAGGCAGCUCCUCUGUAUGCUACCGGCUCCACACCCUAACACUCUCCACCCUCUGCUCCAAACCAGUUCUUCUGCAGAGUGGUGAUGUUAGCUUCCCCAGCUCCUCUCCAAGUCUAGCUUUUUCUGUCCUUCUGGCUCCAAGGUGCUCUGUGUCUGUGUGUGUGUGUCUGUCUGUGUGUGUGUGUGUCGAGGAAAGGGCAAUCUGCUCUUGCGGUCGCACUAGUGUGGAAUUCUCGGGUGUCAAGG
B8: ENSMUSG00000031028.419|Tub|64:68;198:202;204:216;222:236 (ssRNA)
RNA: GGGAGUUCUACAGUCCGACGAUCGCUUCGAUAUCCGCAUGCUAUGGUGAGAAGAGCAGCCUAGUCUGUAAGAGUGCAGGGCAGCUGGAACCUUAGGCAGCUCCUCUCAUACCUACCGGCUCCACACCCUAACACUCUCCACCCUCUGCUCCAAACCAGUUCUUCUGCAGAGUGGUGAUGUUAGCUUCCCCAGCUCCUCUCCAAGUCUAGCUUUUUCUGUCCUUCUGGCUCCAAGGUGCUCACACACACACACACACACACUGUCACACACACACACACACGAGGAAAGGGCAAUCUGCAAACACUCUUGCGGUCGCACUAGUGUGGAAUUCUCGGGUGUCAAGG
B9: ENSMUSG00000031028.419|Tub (ssRNA)
RNA: GGGAGUUCUACAGUCCGACGAUCGCUUCGAUAUCCGCAUGCUAUGGUGAGAAGAGCAGCCUAGUCUGUAAGAGUGCAGGGCAGCUGGAACCUUAGGCAGCUCCUCUGUAUGCUACCGGCUCCACACCCUAACACUCUCCACCCUCUGCUCCAAACCAGUUCUUCUGCAGAGUGGUGAUGUUAGCUUCCCCAGCUCCUCUCCAAGUCUAGCUUUUUCUGUCCUUCUGGCUCCAAGGUGCUCUGUGUCUGUGUGUGUGUGUCUGUCUGUGUGUGUGUGUGUCGAGGAAAGGGCAAUCUGCAAACACUCUUGCGGUCGCACUAGUGUGGAAUUCUCGGGUGUCAAGG
B10: ENSMUSG00000031028.417|Tub (ssRNA)
RNA: GGGAGUUCUACAGUCCGACGAUCGCUUCGAUAUCCGCAUGCUAUGGGUAGCAAAUUGGUGAGAAGAGCAGCCUAGUCUGUAAGAGUGCAGGGCAGCUGGAACCUUAGGCAGCUCCUCUGUAUGCUACCGGCUCCACACCCUAACACUCUCCACCCUCUGCUCCAAACCAGUUCUUCUGCAGAGUGGUGAUGUUAGCUUCCCCAGCUCCUCUCCAAGUCUAGCUUUUUCUGUCCUUCUGGCUCCAAGGUGCUCUGUGUCUGUGUGUGUGUGUCUGUCUGUGUGUGUGUGUGUCGAGGAAAGGGCCUCUUGCGGUCGCACUAGUGUGGAAUUCUCGGGUGUCAAGG
B11: ENSMUSG00000031028.418|Tub|70:74;204:208;210:222;228:242 (ssRNA)
RNA: GGGAGUUCUACAGUCCGACGAUCGCUUCGAUAUCCGCAUGCUAGCAAAUUGGUGAGAAGAGCAGCCUAGUCUGUAAGAGUGCAGGGCAGCUGGAACCUUAGGCAGCUCCUCUCAUACCUACCGGCUCCACACCCUAACACUCUCCACCCUCUGCUCCAAACCAGUUCUUCUGCAGAGUGGUGAUGUUAGCUUCCCCAGCUCCUCUCCAAGUCUAGCUUUUUCUGUCCUUCUGGCUCCAAGGUGCUCACACACACACACACACACACUGUCACACACACACACACACGAGGAAAGGGCAAUCUGCUCUUGCGGUCGCACUAGUGUGGAAUUCUCGGGUGUCAAGG
B12: ENSMUSG00000031028.409|Tub (ssRNA)
RNA: GGGAGUUCUACAGUCCGACGAUCGCUUCGAUAUCCGCAUGCUAACAGGAAGAUCCCUUACCCCUCAUCCCCUCUUCUUUUUGGUCCUUGGCUGGGUAGCAAAUUGGUGAGAAGAGCAGCCUAGUCUGUAAGAGUGCAGGGCAGCUGGAACCUUAGGCAGCUCCUCUGUAUGCUACCGGCUCCACACCCUAACACUCUCCACCCUCUGCUCCAAACCAGUUCUUCUGCAGAGUGGUGAUGUUAGCUUCCCCAGCUCCUCUCCAAGUCUAGCUUUUUCUGUCCUUCUGGCUCCAAGGUGCUCUGUCUCUUGCGGUCGCACUAGUGUGGAAUUCUCGGGUGUCAAGG
B13: ENSMUSG00000031028.416|Tub (ssRNA)
RNA: GGGAGUUCUACAGUCCGACGAUCGCUUCGAUAUCCGCAUGCUACUUGGCUGGGUAGCAAAUUGGUGAGAAGAGCAGCCUAGUCUGUAAGAGUGCAGGGCAGCUGGAACCUUAGGCAGCUCCUCUGUAUGCUACCGGCUCCACACCCUAACACUCUCCACCCUCUGCUCCAAACCAGUUCUUCUGCAGAGUGGUGAUGUUAGCUUCCCCAGCUCCUCUCCAAGUCUAGCUUUUUCUGUCCUUCUGGCUCCAAGGUGCUCUGUGUCUGUGUGUGUGUGUCUGUCUGUGUGUGUGUGUGUCGAGGACUCUUGCGGUCGCACUAGUGUGGAAUUCUCGGGUGUCAAGG

Biological target: TDP-43 (Homo sapiens, UniProt Q13148 1-414)
Sequence (Q13148 whole entry): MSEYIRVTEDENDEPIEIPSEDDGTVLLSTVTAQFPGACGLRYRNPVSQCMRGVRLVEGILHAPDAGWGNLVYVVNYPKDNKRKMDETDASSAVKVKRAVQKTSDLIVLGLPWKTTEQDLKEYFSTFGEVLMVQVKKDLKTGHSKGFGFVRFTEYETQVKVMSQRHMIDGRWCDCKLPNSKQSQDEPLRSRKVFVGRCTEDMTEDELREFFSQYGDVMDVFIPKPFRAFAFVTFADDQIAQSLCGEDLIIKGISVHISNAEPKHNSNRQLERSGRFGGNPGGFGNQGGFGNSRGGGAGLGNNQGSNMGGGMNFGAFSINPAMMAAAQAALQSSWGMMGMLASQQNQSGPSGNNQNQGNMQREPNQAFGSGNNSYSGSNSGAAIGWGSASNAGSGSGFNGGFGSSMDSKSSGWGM
Assay: RNA Bind-n-Seq with designed 260-mer pool; 25 mM Tris-HCl, 150 mM KCl, 3 mM MgCl2, BSA (printed 500 mg/mL), 20 units/mL SUPERase IN; pH not stated; 500 nM RNA pool, 1 h, 4 C; TDP-43 5, 50, 500 nM; high values mean tight binding
Details: protein: recombinant; tags: SBP (GST cleaved off with PreScission; pGEX-GST-SBP)
Summary of the method: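 Duplicate measurements used two independent batches of recombinant SBP-tagged TDP-43, which was captured on streptavidin beads at 5, 50 or 500 nM. The beads were incubated with 500 nM of an in vitro-transcribed 260-nt 3′ UTR oligo pool for 1 h at 4 °C in 25 mM Tris-HCl, 150 mM KCl, 3 mM MgCl2, BSA and SUPERase IN. After washing, biotin elution, reverse transcription, PCR amplification and sequencing, binding was expressed as R: each oligo's normalized read abundance in the bound sample over its abundance in input.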

Row | Binder | binding signal
1 | B1 | 0.241 R (bound/input frequency ratio)
2 | B2 | 0.277 R (bound/input frequency ratio)
3 | B3 | 1.12 R (bound/input frequency ratio)
4 | B4 | 0.197 R (bound/input frequency ratio)
5 | B5 | 7.33 R (bound/input frequency ratio)
6 | B6 | 5.82 R (bound/input frequency ratio)
7 | B7 | 7.04 R (bound/input frequency ratio)
8 | B8 | 3.42 R (bound/input frequency ratio)
9 | B9 | 5.95 R (bound/input frequency ratio)
10 | B10 | 6.83 R (bound/input frequency ratio)
11 | B11 | 3.24 R (bound/input frequency ratio)
12 | B12 | 0.927 R (bound/input frequency ratio)
13 | B13 | 6.14 R (bound/input frequency ratio)
